This is part of a sample that, as a whole, favours compounds with a hit. Of some 83,000 tested, about 20% had one in any assay.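 Cell lines were cultured in 96-well plates, exposed to a single compound concentration, and assessed for percent growth 48 hours later.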 Activity calls are given as the source filed them. The calls were made as follows: active = growth percent below 10; inactive = the rest.
Test system: MDA-MB-468 breast
Assay: NCI-60 one-dose screen, 48 h (100 = growth as untreated, 0 = no growth, -100 = all killed)
Settings: 10 µM unless noted

Row | Structure (SMILES) | growth
1 | C#CCn1c2c(c3ccccc31)C[C@]1(C)[C@H]3CC[C@@H]4[C@@H]5C(=CCC[C@H]5C(=C)C)CC[C@@]4(C)[C@]3(C)CC[C@H]1C2(C)C | 117% (inactive)
2 | C[C@]1(O)CC(=O)[C@]2(O)C3=C(C=C[C@]2(O)C1)C(=O)c1c(O)cccc1C3=O | -57.5% (active)
3 | COc1ccc(/C(=C/c2cc(OC)c(OC)c(OC)c2)[N+](=O)[O-])cc1 | -75.2% (active)
4 | NS(=O)(=O)c1ccc(Nc2nc(N/N=C/c3ccc(F)cc3)nc(Nc3ccccc3)n2)cc1 | 54.1% (inactive)
5 | CN1CCN(c2ccc(Nc3ncc(C(N)=O)c(NCCCNC(=O)C4CCC4)n3)cc2)CC1 | 6.58% (active)
6 | Oc1c(CN2CCC(N3CCCCC3)CC2)cc(Cc2cc(CN3CCC(N4CCCCC4)CC3)c(O)c3ncccc23)c2cccnc12 | -39.2% (active)
7 | Cn1cc(-c2noc(-c3cn(C)c4ncc(F)cc34)n2)c2cc(Cl)ccc21 | 52.9% (inactive)
8 | Cc1ccc(C)c(-n2c(-c3ccc(Br)cc3)csc2=NC(=O)c2ccccc2F)c1 | 55.4% (inactive)
9 | Cn1cc(C2=C(c3coc4cc(Br)ccc34)C(=O)NC2=O)c2ccccc21 | 5.23% (active)
10 | NC1(N)C=CC2=C(C=C1)C1(N)C3=C(C=CC(N)(N)C=C3)N2C2(N)C3=C(C=CC(N)(N)C=C3)N1C1=C2C=CC(N)(N)C=C1 | 72.3% (inactive)
11 | COc1cc2c(c(OC)c1OC)C(=O)CC(c1cccc(C(=O)Nc3ccc(C#N)cc3)c1)O2 (configuration not stated) | 58.9% (inactive)
12 | Cc1ccc(-c2nc3nc(-c4ccc(Br)cc4)nc(N4CCCNCC4)c3o2)cc1 | -65% (active)

— PubChem BioAssay (NCI)
